HP1b chromo inh – HP1-beta chromodomain-methylated histone interaction inhibition. Potency, µM (highest dose often 114 µM), hits mostly inhibitors. AlphaScreen HP1-beta / biotin-H3K9me3 peptide binding. hit rate 0.56% among 390,000; note: nearly all actives have a fitted effect of over 70% in size
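HP1-beta protein (50 nM final) preincubated 30 min at room temperature with biotinylated H3(1-18)K9me3 peptide (50 nM) in PBS pH 7.4, 0.01% Tween-20, then compound added for 30 min. AlphaScreen streptavidin donor/nickel chelate acceptor beads (10 ug/mL final), 30 min dark, luminescence read.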
BAZ2B block – BAZ2B (human) inhibition; AlphaScreen BAZ2B-H3K14Ac peptide displacement; Potency, µM (series often up to 114 µM), usual class: inhibitors; hit rate 4.4% among 360,000; note: nearly all actives have a fitted effect of over 60% in size
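AlphaScreen displacement: compounds (up to 110uM) incubated 30 min at room temperature with a preformed 50 nM BAZ2B/50 nM biotinylated H3K14Ac peptide complex in PBS pH 7.4 with Tween-20. Donor and acceptor beads at 10 ug/mL final added, 20 min light-protected before reading.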
L3MBTL1 block – L3MBTL1 (human) inhibition. hit rate 0.66% among 230,000. AID 485360. Q9Y468. AlphaScreen L3MBTL1–H3K9me1 peptide binding. Potency, µM (top dose mostly 57.1 µM), hits mostly inhibitors; note: nearly all actives have a fitted effect of over 60% in size
Target sequence (Q9Y468 whole entry, looked up): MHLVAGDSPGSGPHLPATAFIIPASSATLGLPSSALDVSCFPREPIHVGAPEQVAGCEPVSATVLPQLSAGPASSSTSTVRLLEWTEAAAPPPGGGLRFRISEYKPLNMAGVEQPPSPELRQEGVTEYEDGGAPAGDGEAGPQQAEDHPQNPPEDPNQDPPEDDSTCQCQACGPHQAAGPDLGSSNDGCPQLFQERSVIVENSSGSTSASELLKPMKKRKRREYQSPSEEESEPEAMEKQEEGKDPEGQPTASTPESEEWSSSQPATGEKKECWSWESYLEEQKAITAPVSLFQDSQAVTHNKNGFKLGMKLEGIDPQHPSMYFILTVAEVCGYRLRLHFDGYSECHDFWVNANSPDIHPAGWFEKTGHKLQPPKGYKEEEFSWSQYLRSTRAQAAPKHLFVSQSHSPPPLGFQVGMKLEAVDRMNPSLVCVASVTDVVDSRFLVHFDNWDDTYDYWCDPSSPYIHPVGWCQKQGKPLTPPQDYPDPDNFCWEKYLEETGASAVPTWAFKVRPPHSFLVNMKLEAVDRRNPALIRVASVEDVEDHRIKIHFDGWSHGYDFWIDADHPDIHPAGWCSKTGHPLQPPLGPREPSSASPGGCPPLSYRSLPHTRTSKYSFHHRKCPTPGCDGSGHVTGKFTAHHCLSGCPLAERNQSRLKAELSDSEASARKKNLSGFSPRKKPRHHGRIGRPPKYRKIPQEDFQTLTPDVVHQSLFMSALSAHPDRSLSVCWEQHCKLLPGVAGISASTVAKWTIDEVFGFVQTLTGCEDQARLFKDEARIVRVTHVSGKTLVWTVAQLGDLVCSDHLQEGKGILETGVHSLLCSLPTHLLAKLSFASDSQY
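Read-out is AlphaScreen signal from streptavidin donor and nickel chelate acceptor beads (10 ug/mL final each) bridging L3MBTL1 (50 nM) and biotinylated K9-monomethylated H3(1-15) peptide (75 nM), after 30 min compound exposure at room temperature.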
JMJD2A Tudor inh – blocks the human JMJD2A Tudor domain; O75164; AlphaScreen JMJD2A-Tudor / H3K4me3 peptide binding; Potency, µM (highest dose often 114 µM), most hits filed as inhibitors; hit rate 4.4% among 390,000; AID 504339; note: nearly all actives have a fitted effect of over 50% in size
G9a block – blocks human histone lysine methyltransferase G9a | G9a H3K9 monomethylation, AlphaScreen, 2 h | Potency, µM (series often up to 102 µM), actives largely listed as inhibitors | hit rate 8.8% among 350,000 | AID 504332; note: nearly all actives have a fitted effect of over 75% in size
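Step 1: enzyme (final 20 nM) with compound, 15 min RT. Step 2: substrate peptide 500 nM and SAM 20 uM, 2 h RT. Step 3: anti-H3K9me1 antibody and AlphaScreen beads, 10 min, then plate read.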
Sfp inh – Sfp phosphopantetheinyl transferase inhibition; Biochemical Sfp PPTase activity, qHTS; Potency, µM, actives largely listed as inhibitors; hit rate 3.5% among 310,000; AID 1490;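 note: the enzyme is Sfp with the accession as filed and its product quenches rhodamine fluorescence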
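Reaction rates are the 30-min fluorescence difference (ex 525, em 598 nm) in wells containing 15 nM Sfp, 5 uM rhodamine-CoA and 12.5 uM BHQ-2-YbbR at pH 7.6 with 10 mM MgCl2.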
Numbers stand for hits; - = inactive; ? = inconclusive; . = no result given; [ ] = dose if it differs, or a comment. Rows were chosen to be rich in hits. Some 12% of all compounds tested hit in one or more screens of this group. Calls come from the whole dose curve; as a rule, active = well fitted curve in the direction sought with a large enough effect; inconclusive = small, poorly fitted or top-dose-only effect, or another doubt; inactive = no such curve, though single readings can be large; an effect the other way counts as inactive or inconclusive.

SMILES | HP1b chromo inh | BAZ2B block | L3MBTL1 block | JMJD2A Tudor inh | G9a block | Sfp inh
Cc1sc2ncnc(N3CCC(C(=O)Nc4ccc(Br)cc4Br)CC3)c2c1C | - | - | - | - | 39.8µM | .
Cc1ccc(OCc2nc(C#N)c(NCc3ccco3)o2)cc1 | - | 35µM | . | ? | 50µM | -
O=C(Nc1ccccc1)C1CCN(c2nccs2)CC1 | - | - | - | - | 50µM | -
O=C(OCc1nc2scc(-c3ccccc3)c2c(=O)[nH]1)c1ccco1 | - | - | - | - | ? | .
Cc1ccc([N+](=O)[O-])c(-c2n[nH]c(=S)n2-c2cccc(Cl)c2)c1 | - | - | - | ? | 2µM | -
Cc1ccccc1C(=O)Oc1ccc(Cl)cc1C(=S)N1CCOCC1 | - | - | . | - | - | -
CCN1CCN(CC(=O)c2c[nH]c3ccc(C)cc23)CC1 | - | - | . | ? | - | -
COc1ccc(/C=N/NC(=O)c2ccncc2)cc1[N+](=O)[O-] | - | - | . | - | - | -
CC(C)CN1CCc2nc(N3CCN(c4ncccn4)CC3)ncc2C1 | - | ? | . | ? | -[12.7 µM] | .
Cc1c(N=c2scc(-c3ccccc3)n2C)c(=O)n(-c2ccccc2)n1C | - | ? | . | - | - | -
O=C(Oc1ccc(/C=N/O)cc1)c1ccccc1 | - | - | - | - | - | -
CCc1nnc(NS(=O)(=O)c2ccc(NC(=S)NC(=O)/C=C/c3ccc(F)cc3)cc2)s1 | ? | 50.1µM | - | 56.2µM | 89.1µM | -
Cc1nn(Cc2ccc(F)cc2)c(C)c1NC(=O)c1cc(-c2ccco2)on1 | - | - | - | - | 56µM | -
Cc1ccc(-c2c(C(=O)Nc3ccccc3C)c(C)[nH]c(=S)c2C#N)o1 | - | 79µM | -[2.29 µM] | -[11.4 µM] | - | 2.8µM
COc1ccc(OCc2nc3c4c(-c5ccc(OC)cc5)c(-c5ccc(OC)cc5)oc4ncn3n2)cc1 | - | - | . | - | - | .
COC(=O)C(N)CS (stereo unspecified) | . | . | . | . | -[2.33 µM] | -
CCCCc1nn2c(=O)cc(COC(=O)c3ccc4c(c3)OCO4)nc2s1 | - | - | . | - | - | .
CC1CCN(C(=O)C2CCCN(S(=O)(=O)c3ccc4c(c3)CC(C)N4C(=O)C3CC3)C2)CC1 (stereo unspecified) | - | - | - | - | . | -
CCN1CCN(c2ccc(S(=O)(=O)N3CCOCC3)cc2NC(=O)c2ccc(Cl)cc2Cl)CC1 | - | - | - | - | 13µM | .
CCCS(=O)(=O)N1CCN(Cc2c[nH]c3ccccc23)CC1 | ? | 50.1µM | - | 22.4µM | 25.1µM | -
O=C1/C(=C/C=C/c2ccco2)SC(=S)N1c1ccc(O)cc1 | 28µM | 32µM | 4.5µM | -[11.4 µM] | 13µM | 20µM
COc1cccc(CNCCSc2nnnn2-c2ccccc2)c1OC | - | - | . | - | - | .
Cc1cccc(-n2c(=O)c3c(c4cc(C)ccc4n3C)n(CC(=O)Nc3ccc(C)cc3C)c2=O)c1 | - | - | . | - | - | .
CCN(CCNC(=O)CN1CCN(Cc2ccc(Cl)cc2)C1=O)c1ccccc1 | - | ? | . | - | 11µM | -
CCC(C)(C)C1CCC(NC(=O)N2CCN(c3ccccc3O)CC2)CC1 (stereo unspecified) | - | - | . | 79µM | - | -
SMILES | HP1b chromo inh | BAZ2B block | L3MBTL1 block | JMJD2A Tudor inh | G9a block | Sfp inh
NS(=O)(=O)c1ccc(NS(=O)(=O)c2cccs2)cc1 | - | - | . | - | -[12.7 µM] | -
COc1ccc(C(=O)CN2CCN(S(=O)(=O)c3ccc(F)cc3)CC2)cc1 | - | - | . | - | ? | .
C/C(=N\Nc1ccc(F)cc1F)c1ccc(N2CCOCC2)cc1 | - | - | - | ? | 7.94µM | -
N#CC1=C(N)Oc2cc(O)c(Cl)cc2C1c1cccnc1 (stereo unspecified) | - | - | - | - | 31.6µM | -
CN(C)/N=C1\CCS(=O)(=O)c2sccc21 | - | - | - | - | ? | -
Cc1cc(Cl)ccc1N=c1ssnc1Cl | 22µM | 8.9µM | . | 79µM | 1.8µM | 7.1µM

Screening results: PubChem BioAssay, National Center for Advancing Translational Sciences (NCATS)
